Assay outcomes (PubChem BioAssay)
FLuc modulator – qHTS profiling assay for firefly luciferase inhibitor/activator using purifed enzyme and Km concentrations of substrates (counterscreen for miR-21 project); Luciferin 4-monooxygenase (Photinus pyralis), P08659; purified FLuc, Km substrates, luminescence inhibition; Potency, µM (highest dose often 57.5 µM), without a hit: at the top dose activity change, negative = inhibition, most hits filed as inhibitors; 6.9% of 360,000 active; AID 588342, 2011;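 note: plate controls were vehicle for no effect and reference inhibitor for full effect; nearly all actives have a fitted effect of over 55% in size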
Target sequence (P08659 whole entry, looked up): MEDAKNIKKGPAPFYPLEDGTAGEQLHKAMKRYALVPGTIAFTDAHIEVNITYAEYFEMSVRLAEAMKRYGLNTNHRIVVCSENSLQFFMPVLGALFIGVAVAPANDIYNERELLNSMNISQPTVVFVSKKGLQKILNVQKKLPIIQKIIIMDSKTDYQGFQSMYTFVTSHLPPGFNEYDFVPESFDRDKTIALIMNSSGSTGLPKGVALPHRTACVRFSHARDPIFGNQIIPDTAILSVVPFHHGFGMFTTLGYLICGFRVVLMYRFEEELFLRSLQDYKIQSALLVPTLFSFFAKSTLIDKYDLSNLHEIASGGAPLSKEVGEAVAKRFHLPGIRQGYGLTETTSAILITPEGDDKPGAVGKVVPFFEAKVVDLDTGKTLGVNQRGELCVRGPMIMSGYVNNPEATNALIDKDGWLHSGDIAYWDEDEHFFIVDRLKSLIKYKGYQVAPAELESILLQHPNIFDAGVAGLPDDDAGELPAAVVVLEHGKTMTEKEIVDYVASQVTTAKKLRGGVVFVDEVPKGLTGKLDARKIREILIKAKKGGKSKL
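Biochemical qHTS of compounds, final roughly 60 µM downward over six points, against 10 nM purified firefly luciferase using Km concentrations of substrates (10 uM D-luciferin, 10 uM ATP) in Tris acetate pH 7.5 buffer; luminescence output.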
Rab9 prom act – qHTS Assay for Rab9 Promoter Activators; Huh7 Rab9 promoter-luciferase reporter, luminescence, 24 h; Potency, µM (series often up to 9.22 µM), without a hit: at the highest dose activation, negative = inhibition, most hits filed as activators; 2.8% of 320,000 active; AID 485297, 2010; note: % of control where 0% means no effect; nearly all actives have a fitted effect of over 60% in size
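Using Huh7 cells stably transfected with Rab9 promoter–luciferase, compounds were incubated 24 h at 37 °C, 5% CO2; luciferase luminescence was read 10 min after reagent addition.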
NPC1 promoter act – qHTS Assay for NPC1 Promoter Activators. AID 485313, 2010. Huh7 NPC1 promoter luciferase reporter, 24 h. 2.4% of 320,000 active. Potency, µM (doses to about 9.22 µM), inactives show at the highest dose activation, most hits filed as activators; note: % of control where 0% means no effect; nearly all actives have a fitted effect of over 60% in size
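Huh7 reporter cells (NPC1 promoter driving luciferase) are dosed with compound for 24 h at 37 °C, 5% CO2; luciferase detection reagent is then added and luminescence measured after 10 min at ambient temperature.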
ELG1 genotoxic – qHTS screen for small molecules that induce genotoxicity in human embryonic kidney (HEK293T) cells expressing luciferase-tagged ELG1 | Potency, µM (highest dose often 46 µM), inactives show top-dose activity change, positive = activation, hits mostly activators | HEK293T ELG1-luciferase reporter, luminescence, 16 h | AID 504466, 2011 | 1.3% of 330,000 active; note: % of control where 0% means no effect; nearly all actives have a fitted effect of over 60% in size
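DMSO vehicle served as control against compound-treated ELG1-luciferase HEK293T cells; exposure lasted 16 hr at 37 °C and 5% CO2, followed by ONE-Glo luminescence detection after 30 min.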
SMN2 splice enh – qHTS Assay for Enhancers of SMN2 Splice Variant Expression; HEK293 SMN2-luciferase splicing reporter, luminescence, 30-36 h; Potency, µM (series often up to 46.1 µM), inactives show top-dose activity change, positive = activation, most hits filed as activators; 2.8% of 210,000 active; note: % of control where 0% means no effect; nearly all actives have a fitted effect of over 55% in size
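HEK293 cells carry an SMN2 minigene-luciferase reporter in which exon 7 inclusion puts luciferase in frame. Cells were seeded at 2000 cells/well, attached for 10-12 hours, then exposed to compounds for 30-36 hours at 37C before ONE-Glo luminescence.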
* hit, by the source's call; ? = inconclusive; . = not tested or not shown; [ ] = remark or other dose. In the library only some 7.4% were active in any assay of this set; here they are far more common. Calls come from the whole dose curve; as a rule, active = well fitted curve in the direction sought with a large enough effect; inconclusive = small, poorly fitted or top-dose-only effect, or another doubt; inactive = no such curve, though single readings can be large; an effect the other way counts as inactive or inconclusive. Potency is the fitted concentration of half-maximal effect.

SMILES | FLuc modulator | Rab9 prom act | NPC1 promoter act | ELG1 genotoxic | SMN2 splice enh
COc1c(OC(C)=O)ccc(/C=C/c2ccc3ccccc3n2)c1[N+](=O)[O-] | 1.5µM* | ? | ? | ? | 22µM*
Cc1ccc(-c2nc3ncccn3c2Nc2ccc3c(c2)OCCO3)cc1 | ? | 0% | 0% | 14% | -1%
COc1ccc(OCC(=O)Nc2ccccc2O)cc1 | 21µM* | ? | 25% | 9.2µM* | -7%
S=c1[nH]nc(-c2cccs2)n1/N=C/c1cn(-c2ccccc2)nc1-c1ccccc1 | 3.4µM* | 5% | 12% | 1% | .
COc1ccc(C(=O)N[C@H](C(=O)Nc2nc3c(s2)CCCC3)C(C)C)cc1 | 15µM* | 23% | -2% | 15% | ?
CCOc1ccc(CCNC(=O)c2cccc(S(=O)(=O)N3CCCCC3)c2)cc1OCC | -1% | -4% | -2% | -8% | .
COC(=O)c1sc(NC(=O)Cc2cccs2)nc1C | ? | 27% | 13% | 21µM* | ?
Cc1cccc(-n2ncc3c(Nc4ccc(F)cc4)ncnc32)c1 | ? | 2.5µM* | ? | 15µM* | 11µM*
Cc1ccc(NC(=O)c2sc3nc(-c4cccs4)ccc3c2N)cc1F | -15% | . | . | . | 22%
O=C(O)CSCC(=O)N(c1ccccc1)c1ccccc1 | -1% | 0% | -4% | 0% | .
Cc1ccc(Cl)c2sc(N3CCN(C(=O)C4CC4)CC3)nc12 | -17% | . | . | . | .
CCOC(=O)c1n[nH]c(=O)c2ccccc12 | -1% | 3% | -1% | 4% | .
CN(C)S(=O)(=O)c1ccc(C(=O)Nc2ccccc2C(=O)O)cc1 | 12µM* | 3% | 1% | -1% | 2%
CC(=O)CCC1CC(c2ccc(Cl)cc2)=NO1 (stereo not drawn) | 7.6µM* | 1.4µM* | 1.1µM* | ? | .
COc1ccc2nc(NC(=O)CSc3nnc(N)s3)sc2c1 | ? | 2µM* | ? | 16% | 10µM*
CC1CCCCN1c1nc(-c2ccc(C(C)(C)C)cc2)nc2ccccc12 (stereo not drawn) | 3.4µM* | . | . | . | 383%
CCOC(=O)c1ccc(NC(=O)N2CCc3ccccc3C2)cc1 | ? | 18% | -1% | 13% | .
COc1ccc(-c2coc3cc(OC)cc(O)c3c2=O)cc1 | 1.5µM* | 1µM* | 0.63µM* | ? | 13µM*
CC(C)=CC(=O)Nc1nnc(C)s1 | -17% | 16% | 9% | 15% | ?
O=C(c1cc2ccccc2oc1=O)N1CCN(S(=O)(=O)c2ccccc2)CC1 | 0% | 10% | -1% | -2% | .
CSc1nc2ccc(NC(=O)c3cc4ccccc4o3)cc2s1 | 1.1µM* | 2.5µM* | 1.6µM* | ? | .
COc1ccc(CC(=O)NNS(=O)(=O)c2ccc([N+](=O)[O-])cc2)cc1OC | 1% | -3% | -7% | -1% | .
O=C(COC(=O)c1cc(S(=O)(=O)N2CCOCC2)ccc1O)Nc1ccc2c(c1)OCO2 | . | . | . | 0% | .
Fc1ccc(CSc2nnc(-c3ccco3)o2)cc1 | ? | ? | ? | 15% | .
Cc1cc(/C=C2/NC(=O)NC2=O)c(C)n1-c1ccc(C#N)cc1 | 0% | 1% | -3% | 2% | -17%
SMILES | FLuc modulator | Rab9 prom act | NPC1 promoter act | ELG1 genotoxic | SMN2 splice enh
CCN(C(=O)c1ccco1)c1nnc(-c2ccc(OC)cc2)s1 | 0.95µM* | 1.8µM* | ? | ? | 13µM*
CCOc1ccc(CCNC(=O)c2cc(=O)[nH]c3ccc(S(=O)(=O)N4CCCCC4C)cc23)cc1OCC (stereo not drawn) | 7% | . | . | . | .
CC(C(=O)Nc1ccccc1)N(c1cccc(Cl)c1)S(C)(=O)=O (stereo not drawn) | -1% | -10% | -1% | -5% | 4%
COc1cccc(C(=O)c2sc(NC(C)C)nc2N)c1 | -13% | -1% | -6% | -5% | 20µM*
Cc1cccc(C(=O)Nc2cc3c(cc2C)n(C)c(=O)n3C)c1 | -1% | . | . | . | .
CC1CCN(c2nc3ccc(C(=O)N4CCN(Cc5ccccc5)CC4)cc3s2)CC1 | 17µM* | 25% | 16% | ? | -57%
CNC(=O)N(O)C1N(NC(=O)Nc2cccc3ccccc23)C(=S)SC1(C)C (stereo not drawn) | -1% | -1% | -4% | 4% | 7.1µM*
c1ccc(-c2noc(-c3ccc4ccccc4c3)n2)cc1 | 0.27µM* | -15% | -17% | ? | -9%
CN1CCN(S(=O)(=O)c2ccccc2)C(c2ccccc2)C1 (stereo not drawn) | . | . | . | -3% | .
CC(=O)Nc1cccc(NC(=O)Nc2ccc(C)c(Cl)c2)c1 | 2.1µM* | 30% | 10% | 6% | ?
O=C(Nc1ccc(F)cc1F)NC1CC1 | 0% | 2% | 0% | -2% | -1%
Cc1nnc(NC(=O)C2COc3ccccc3O2)s1 (stereo not drawn) | 24µM* | ? | ? | ? | 28%
COc1ccc(C(=O)/C=C/c2ccccc2C(F)(F)F)cc1 | 12µM* | 1% | 15% | -1% | -9%
N#Cc1ccc(OCC(=O)n2cc(C(=O)c3cc(Cl)cc(Cl)c3O)cn2)cc1 | -2% | -1% | 0% | -6% | .
Cc1cc(C(=O)O)ccc1-n1c(C)cc(/C=C(/C#N)C(=O)Nc2ccccc2)c1C | ? | 1% | -2% | -3% | .
COc1cc(S(=O)(=O)N2CCN(Cc3ccc4c(c3)OCO4)CC2)ccc1NC(C)=O | . | . | . | -1% | .
O=C(Nc1sc2c(c1C(=O)O)CCCCC2)c1ccccc1 | 4.8µM* | 0.89µM* | 2.8µM* | -2% | .
CCOc1ccc(NC(=O)c2nsc(Cl)c2Cl)cc1 | 4.8µM* | 1.4µM* | 2.2µM* | 4.6µM* | .
COc1ccccc1NC(=S)NNC(=O)c1ccccc1Br | ? | ? | 22% | 10% | 5µM*
CSCCC(NC(=O)c1ccccc1Br)C(=O)NNC(=O)c1ccncc1 (stereo not drawn) | ? | -7% | -3% | 0% | .
COc1ccc(CC(=O)O/N=C(\N)c2ccncc2)cc1 | -17% | -4% | 1% | -2% | .
N[C@H](CS)C(=O)O | . | . | . | . | 3%
O=[N+]([O-])c1cccc(S(=O)(=O)Nc2ccc(-c3ccc(N4CCCC4)nn3)cc2)c1 | 30µM* | -3% | 5% | 14% | .
COc1cccc2cc(C(C)=O)oc12 | -11% | 0% | -1% | 2% | -1%
O=C(Nc1ccc2nn(-c3ccccc3)nc2c1)c1ccc(Br)o1 | 1% | 4% | 3% | ? | 3%
CC(C)c1ccc(Nc2nnc(SCC(=O)Nc3ncc(S(=O)(=O)c4ccc([N+](=O)[O-])cc4)s3)s2)cc1 | 0.85µM* | 1.4µM* | 2.8µM* | ? | 22µM*
COc1ccc(-c2cc(C(F)(F)F)nc(SCC(=O)N(C)Cc3ccccc3)n2)cc1 | -9% | . | . | . | -35%
COc1cccc(N2CCN(Cc3nnc(-c4ccc5c(c4)OCO5)o3)CC2)c1 | -4% | . | . | . | 17%
Cn1c(=O)c2c(ncn2CC(=O)Nc2cc(Cl)cc(Cl)c2)n(C)c1=O | -10% | . | . | . | -9%
c1ccc2c(c1)ncn2CCCOc1ccc2c(c1)CCC2 | 15µM* | 0% | 16% | 23% | -29%
